# Data from PubChem BioAssay (NCI).
# Values joined by “and” are separate entries in the source; they are usually repeats but may differ in a detail not shown here. Equal values may be shown once. The panel holds about 79,000 compounds, 15% with a hit somewhere; the sample as a whole holds those more often. Some structures have more than one record in an assay (separate samples or runs), and their calls can disagree. Active and inactive are the calls of the source. No stated cut-off is given here; in the data, active means growth inhibition above about 70%; inactive means the rest.
# What was measured:
# [1] = NCI Yeast Anticancer Drug Screen. Data for the rad52 strain (AID 147);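 further: 0% = growth of vehicle-treated control cultures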; conditions: S. cerevisiae rad52 mutant growth inhibition, stronger effect = higher value
# Procedure, shortened: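 Growth of repair-deficient yeast cells was compared between compound-treated and vehicle-treated cultures to give percent inhibition.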
# [2] = NCI Yeast Anticancer Drug Screen. Data for the wt1 strain (AID 149);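 further: 0% = growth of vehicle-treated wt1 cultures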; conditions: S. cerevisiae wt1 strain (SPY 50644) growth inhibition, stronger effect = higher value
# Procedure, shortened: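 Growth inhibition read against vehicle controls after compound exposure of the wt1 yeast strain.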
# [3] = NCI Yeast Anticancer Drug Screen. Data for the rad50EPP+ strain (AID 151);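 further: 0% = growth of vehicle-treated control cultures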; conditions: S. cerevisiae rad50 mutant strain, stronger effect = higher value
# Procedure, shortened: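 Measured: growth inhibition of rad50EPP+ yeast. Reference: vehicle-treated controls. Screen uses strains with defined genetic alterations in DNA damage repair or cell cycle control.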
# [4] = NCI Yeast Anticancer Drug Screen. Data for the mgt1 strain (AID 153); conditions: S. cerevisiae mgt1 mutant growth inhibition, stronger effect = higher value
# Procedure, shortened: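 Compounds were applied to mgt1 mutant yeast, and growth was then compared against vehicle-treated control cultures to give percent inhibition.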
# [5] = NCI Yeast Anticancer Drug Screen. Data for the rad50 strain (AID 155);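 further: 0% = growth of vehicle-only cultures of the same strain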; conditions: S. cerevisiae rad50 strain growth inhibition, stronger effect = higher value
# Procedure, shortened: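 Readout: growth inhibition relative to vehicle-treated cultures. Compound exposure was carried out in a genetically defined yeast strain deficient in DNA damage repair.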
# [6] = NCI Yeast Anticancer Drug Screen. Data for the mec2-1 strain (AID 157); conditions: S. cerevisiae mec2-1 strain, stronger effect = higher value
# Procedure, shortened: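 Compounds were applied to mec2-1 yeast cells. Their growth was then compared with that of vehicle-treated cultures to give growth inhibition.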
# [7] = NCI Yeast Anticancer Drug Screen. Data for the rad14 strain (AID 159);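 further: 0% = growth of vehicle-treated control cultures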; conditions: S. cerevisiae rad14 strain growth inhibition, stronger effect = higher value
# Procedure, shortened: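 Growth inhibition vs vehicle controls; genetically altered yeast strain (DNA damage repair defect) treated with test compounds.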
# [8] = NCI Yeast Anticancer Drug Screen. Data for the sgs1 mgt1 strain (AID 161);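 further: 0% = growth of cultures given vehicle only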; conditions: S. cerevisiae sgs1 mgt1 strain, stronger effect = higher value
# Procedure, shortened: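 Percent growth inhibition was derived by comparing compound-exposed mutant yeast with vehicle-exposed cultures. The strain carries alterations in DNA damage repair.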
# [9] = NCI Yeast Anticancer Drug Screen. Data for the CLN2oe strain (AID 163);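 further: 0% = growth of vehicle-only control cultures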; conditions: S. cerevisiae CLN2oe strain, stronger effect = higher value
# Procedure, shortened: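 Cells of an engineered yeast line with disturbed cell-cycle regulation are treated with compound. Inhibition of growth is then calculated relative to the vehicle-treated reference.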
# [10] = NCI Yeast Anticancer Drug Screen. Data for the bub3 strain (AID 167); conditions: S. cerevisiae bub3 mutant strain, stronger effect = higher value
# Procedure, shortened: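 Readout: yeast growth inhibition, expressed relative to vehicle-only wells. The test organism is a mutant strain from a panel with lesions in DNA repair or checkpoint genes.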
# [11] = NCI Yeast Anticancer Drug Screen. Data for the wt2 strain (AID 169);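 further: 0% = growth of vehicle-treated yeast cultures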; conditions: S. cerevisiae wt2 strain growth inhibition, stronger effect = higher value
# Procedure, shortened: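 Growth of compound-treated yeast is measured and expressed as inhibition relative to vehicle-only controls.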
# [12] = NCI Yeast Anticancer Drug Screen. Data for the mlh1 strain (AID 171);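 further: 0% = growth of vehicle-treated control cultures of the same strain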; conditions: S. cerevisiae mlh1 strain growth inhibition, stronger effect = higher value
# Procedure, shortened: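 Test agents were incubated with yeast bearing a defined DNA damage repair or cell cycle control alteration; values are growth inhibition normalised to vehicle-treated cultures.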
# [13] = NCI Yeast Anticancer Drug Screen. Data for the sgs1 strain (AID 173);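 further: 0% = growth of vehicle-only control cultures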; conditions: S. cerevisiae sgs1 mutant, stronger effect = higher value
# Procedure, shortened: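 Strain with an altered DNA repair or cell cycle pathway exposed to compound. Growth then measured. Value = inhibition versus vehicle control.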
# [14] = NCI Yeast Anticancer Drug Screen. Data for the mlh1 rad18 strain (AID 175); conditions: S. cerevisiae mlh1 rad18 strain growth inhibition, stronger effect = higher value
# Procedure, shortened: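 A repair-deficient yeast strain is exposed to test compound, and growth is scored relative to vehicle-treated controls.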
# [15] = NCI Yeast Anticancer Drug Screen. Data for the rad18 strain (AID 177); conditions: S. cerevisiae rad18 mutant growth inhibition, stronger effect = higher value
# Procedure, shortened: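 DNA-repair-defective yeast; compound treatment; growth inhibition scored against vehicle.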
# [16] = at 5.0 µM (retest, dose inferred, filed as 0.5)
# [17] = at 50.0 µM (retest, dose inferred, filed as 5.0)
smiles,measurement,setting,value
Cc1sc2ccc3ccccc3c2[n+]1C,growth inhibition,[1]; at 1.2 µM,-3% (inactive)
same,growth inhibition,[1]; at 3.7 µM,-14% (inactive)
same,growth inhibition,[1]; at 11.0 µM,-17% (inactive)
same,growth inhibition,[1]; at 33.0 µM,3% (inactive)
same,growth inhibition,[1]; at 100.0 µM,94% (active)
same,growth inhibition,[2]; at 1.2 µM,-21% (inactive)
same,growth inhibition,[2]; at 3.7 µM,-19% (inactive)
same,growth inhibition,[2]; at 11.0 µM,-24% (inactive)
same,growth inhibition,[2]; at 33.0 µM,-8% (inactive)
same,growth inhibition,[2]; at 100.0 µM,94% (active)
same,growth inhibition,[3]; at 1.2 µM,-23% (inactive)
same,growth inhibition,[3]; at 3.7 µM,-10% (inactive)
same,growth inhibition,[3]; at 11.0 µM,-40% (inactive)
same,growth inhibition,[3]; at 33.0 µM,-25% (inactive)
same,growth inhibition,[3]; at 100.0 µM,10% (inactive)
same,growth inhibition,[4]; at 1.2 µM,-9% (inactive)
same,growth inhibition,[4]; at 3.7 µM,-12% (inactive)
same,growth inhibition,[4]; at 11.0 µM,-17% (inactive)
same,growth inhibition,[4]; at 33.0 µM,13% (inactive)
same,growth inhibition,[4]; at 100.0 µM,79% (active)
same,growth inhibition,[5]; at 1.2 µM,7% (inactive)
same,growth inhibition,[5]; at 3.7 µM,27% (inactive)
same,growth inhibition,[5]; [16],44% (inactive) and -15% (inactive)
same,growth inhibition,[5]; at 11.0 µM,12% (inactive)
same,growth inhibition,[5]; at 33.0 µM,15% (inactive)
same,growth inhibition,[5]; [17],77% (active) and -4% (inactive)
same,growth inhibition,[5]; at 50.0 µM,82.6% (active) and 95.2% (active)
same,growth inhibition,[5]; at 100.0 µM,83% (active)
same,growth inhibition,[6]; at 1.2 µM,-31% (inactive)
same,growth inhibition,[6]; at 3.7 µM,-36% (inactive)
same,growth inhibition,[6]; [16],49% (inactive) and -26% (inactive)
same,growth inhibition,[6]; at 11.0 µM,-17% (inactive)
same,growth inhibition,[6]; at 33.0 µM,-11% (inactive)
same,growth inhibition,[6]; [17],61% (inactive) and -2% (inactive)
same,growth inhibition,[6]; at 50.0 µM,85.8% (active) and 91.7% (active)
same,growth inhibition,[6]; at 100.0 µM,93% (active)
same,growth inhibition,[7]; at 1.2 µM,-34% (inactive)
same,growth inhibition,[7]; at 3.7 µM,-22% (inactive)
same,growth inhibition,[7]; at 11.0 µM,-29% (inactive)
same,growth inhibition,[7]; at 33.0 µM,-28% (inactive)
same,growth inhibition,[7]; at 100.0 µM,85% (active)
same,growth inhibition,[8]; [16],-14% (inactive) and -11% (inactive)
same,growth inhibition,[8]; [17],20% (inactive) and 4% (inactive)
same,growth inhibition,[8]; at 50.0 µM,89.2% (active) and 97.3% (active)
same,growth inhibition,[9]; at 1.2 µM,-16% (inactive)
same,growth inhibition,[9]; at 3.7 µM,-64% (inactive)
same,growth inhibition,[9]; at 11.0 µM,-39% (inactive)
same,growth inhibition,[9]; at 33.0 µM,-19% (inactive)
same,growth inhibition,[9]; at 100.0 µM,92% (active)
same,growth inhibition,[10]; at 1.2 µM,-2% (inactive)
same,growth inhibition,[10]; at 3.7 µM,-15% (inactive)
same,growth inhibition,[10]; [16],23% (inactive) and -18% (inactive)
same,growth inhibition,[10]; at 11.0 µM,-28% (inactive)
same,growth inhibition,[10]; at 33.0 µM,14% (inactive)
same,growth inhibition,[10]; [17],44% (inactive) and 36% (inactive)
same,growth inhibition,[10]; at 50.0 µM,86.6% (active) and 89.3% (active)
same,growth inhibition,[10]; at 100.0 µM,96% (active)
same,growth inhibition,[11]; at 1.2 µM,-11% (inactive)
same,growth inhibition,[11]; at 3.7 µM,2% (inactive)
same,growth inhibition,[11]; at 11.0 µM,-12% (inactive)
same,growth inhibition,[11]; at 33.0 µM,8% (inactive)
same,growth inhibition,[11]; at 100.0 µM,94% (active)
same,growth inhibition,[12]; at 1.2 µM,-67% (inactive)
same,growth inhibition,[12]; at 3.7 µM,-62% (inactive)
same,growth inhibition,[12]; at 11.0 µM,-70% (inactive)
same,growth inhibition,[12]; at 33.0 µM,-41% (inactive)
same,growth inhibition,[12]; at 100.0 µM,41% (inactive)
same,growth inhibition,[13]; at 1.2 µM,3% (inactive)
same,growth inhibition,[13]; at 3.7 µM,2% (inactive)
same,growth inhibition,[13]; at 11.0 µM,1% (inactive)
same,growth inhibition,[13]; at 33.0 µM,19% (inactive)
same,growth inhibition,[13]; at 100.0 µM,91% (active)
same,growth inhibition,[14]; [16],32% (inactive) and -17% (inactive)
same,growth inhibition,[14]; [17],46% (inactive) and 8% (inactive)
same,growth inhibition,[14]; at 50.0 µM,86.7% (active) and 96.7% (active)
same,growth inhibition,[15]; at 1.2 µM,0% (inactive)
same,growth inhibition,[15]; at 3.7 µM,4% (inactive)
same,growth inhibition,[15]; at 11.0 µM,2% (inactive)
same,growth inhibition,[15]; at 33.0 µM,-1% (inactive)
same,growth inhibition,[15]; at 100.0 µM,87% (active)
